Data reported in PubChem BioAssay AID624483 (NMMLSC, 2012).
In all, about 360,000 compounds went through this assay and about 11,000 (3.1%) were called active. Not shown: some 2% with an inconclusive outcome. Rule as the data show it: active = fluorescence intensity above about 16000; inconclusive = no clear call, values can overlap the other calls; inactive = below that. Shown is part of a subset that was picked to be rich in actives.

experiment: counter-screen for toxin protease inhibitors: compound fluorescence, primary screen, artefact control for toxin protease inhibitor project, biochemical, multiplex microsphere, HTS (AID 624483); conditions: compound autofluorescence counterscreen, microsphere flow cytometry; hits give high values

Row | Compound | fluorescence intensity
1 | CCOC(=O)C1CCCN(C(=O)c2cccc3ccccc23)CC1 (stereo unspecified) | 3960 (inactive)
2 | CCOC(=O)c1cnc2nc(SCc3ccccc3Cl)[nH]n2c1=O | 4010 (inactive)
3 | O=c1c2ccccc2nc(-c2ccccc2)n1-c1ccccn1 | 4770 (inactive)
4 | O=C(NCCCNC(=O)c1ccccc1Cl)c1cnccn1 | 4420 (inactive)
5 | CCN(CC)C(=O)c1ccc(NC(=O)c2sccc2-c2ccccc2)cc1 | 4580 (inactive)
6 | CC(=O)c1ccc(N2C(=NC(=O)C(C)C)SC3CS(=O)(=O)CC32)cc1 (stereo unspecified) | 4490 (inactive)
7 | COc1ccc(CC(N)c2csc(NC(=O)Cc3ccccc3)n2)cc1 (stereo unspecified) | 3080 (inactive)
8 | O=C(NCc1cccs1)c1ccc(Br)o1 | 2540 (inactive)
9 | CCOC(=O)c1ccc(N2C(=O)CC(N3CCC(C(=O)OCC)CC3)C2=O)cc1 (stereo unspecified) | 2510 (inactive)
10 | O=C1CCCC2=C1C(c1cccs1)CC(=O)N2c1ccc(F)cc1 (stereo unspecified) | 3220 (inactive)
11 | Cc1cccc(N)c1SC1CCCCC1O (stereo unspecified) | 2470 (inactive)
12 | CC(OC(=O)CN1C(=O)c2ccccc2C1=O)C(=O)c1ccccc1 (stereo unspecified) | 8630 (inactive)
13 | CN(C)CCN1CCN(c2cc(-c3cccc(Cl)c3)nc3ccnn23)CC1 | 3570 (inactive)
14 | COC(=O)CN1C(=O)C2(C(C(=O)OC)=C(N)Oc3ccccc32)C2=C1CC(C)(C)CC2=O (stereo unspecified) | 23500 (active)
15 | O=C(COc1ccc2oc3c(c2c1)CCCC3)Nc1ccccn1 | 3750 (inactive)
16 | COC(=O)c1nc(NC(=O)c2ccc(F)cc2)n[nH]1 | 3910 (inactive)
17 | Cc1ccc(CSc2nnc(-c3cnccn3)n2C)cc1 | 4420 (inactive)
18 | CCOC(=O)C1(C)CCCN(C(=O)c2cccc(Cl)c2)C1 (stereo unspecified) | 3450 (inactive)
19 | CCOC(=O)CSc1ccccn1 | 2150 (inactive)

Row | Compound | fluorescence intensity
20 | C=C(C)c1cccc(C(C)(C)NC(=O)NC2CCCC2)c1 | 9090 (inactive)
21 | COc1cccc(CNC(=O)c2cccnc2Sc2ccc(Cl)cc2)c1 | 5920 (inactive)
22 | COCc1nc2ccccc2n1Cc1ccccc1Br | 20400 (active)
23 | CCC(=O)N1CCCC1(C)C(=O)Nc1ccc2c(c1)CCN2C(C)=O (stereo unspecified) | 4080 (inactive)
24 | CCc1nc2ccc(C(=O)NC3CCN(Cc4ccccc4)CC3)cn2c1N(CC)CCOC | 3640 (inactive)
25 | COC(=O)C1C(=O)NCC1c1ccc(OC)cc1 (stereo unspecified) | 17100 (active)
26 | COCCCNC(=O)CNC(=S)N(Cc1cc(OC)c(OC)c(OC)c1)C1CCCC1 | 2570 (inactive)
27 | CC(=O)c1c(Nc2ccccc2)sc(C(=O)c2ccccc2)c1C | 2060 (inactive)
28 | CCN(CC(=O)NC(C)C)C(=O)CCNC(=O)c1ccc(Cl)cc1 | 23900 (active)
29 | COCCNC(=O)C1CCCN(Cc2ccccc2Cl)CC1 (stereo unspecified) | 3660 (inactive)
30 | Cn1c(=O)c(=O)n(C)c2cc(S(=O)(=O)NCCc3ccccc3)ccc21 | 21300 (active)
31 | CN(CC(=O)Nc1ccccc1Cl)C(=O)COc1cccc2c1OC(C)(C)C2 | 5770 (inactive)
32 | CCCC(=O)N1CCC1(C)C(=O)NCc1ccc(SC)cc1 (stereo unspecified) | 4000 (inactive)
33 | c1ccc(-c2nnc(SCc3nc4ccccc4[nH]3)o2)cc1 | 18800 (active)
34 | Cc1[nH]c2ccccc2c1C(=O)CSCC(=O)O | 23600 (active)
35 | Cc1ccc(S(=O)(=O)NCCNC(C)c2ccc(Br)cc2)cc1 (stereo unspecified) | 3800 (inactive)
36 | COc1cccc(C(=O)NNC(=O)c2ccccc2Br)c1 | 16700 (active)
37 | CC1=C(C(=O)N2CCOCC2)CC(CC(=O)NCC2CCCCC2)C(=O)N1Cc1ccc(F)cc1 (stereo unspecified) | 3780 (inactive)
38 | O=c1[nH]c(=O)n(CCc2ccc(F)cc2)c(O)c1/C=N/N1CCCCC1 | 3680 (inactive)

Row | Compound | fluorescence intensity
39 | CCC(Oc1ccccc1)C(=O)OCC(=O)Nc1c(C)nn(-c2ccccc2)c1C (stereo unspecified) | 3640 (inactive)
40 | Cc1ccc(-n2c(SCC(=O)Nc3ccc4c(c3)OCO4)nnc2-c2ccccn2)cc1 | 9860 (inactive)
41 | Cc1ccc(S(=O)(=O)N2CCC(=O)N([C@H](COCc3ccccc3)Cc3ccccc3)CC2)cc1 | 4440 (inactive)
42 | Cc1cc(=O)oc2c1ccc1ccccc12 | 3640 (inactive)
43 | O=C1C(Sc2cccc(F)c2)=C[C@@]2(O)CC[C@@H](O)[C@]1(Sc1cccc(F)c1)[C@H]2O | 5520 (inactive)
44 | CN1OC[C@@H]2CN(C(=O)C(C)(C)C)[C@H](c3ccc(-n4ccnc4)cc3)C[C@@H]21 | 4320 (inactive)
45 | COc1ccc(OC)c(C(=O)c2coc3ccc(OC)cc23)c1 | 2950 (inactive)
46 | O=C(/C=C\NCC(=O)c1ccccc1)c1ccccc1 | 21800 (active)
47 | O=C(COc1ccc(Cl)cc1Cl)N/N=C/c1ccccn1 | 5790 (inactive)
48 | Cc1nc(CC(=O)NNS(=O)(=O)c2ccc(F)c(Cl)c2)cs1 | 2630 (inactive)
49 | COC(=O)[C@]1(Cc2ccccc2)N[C@H](CN(C)S(=O)(=O)c2ccc(F)cc2)[C@@H]2C(=O)N(Cc3ccccc3)C(=O)[C@@H]21 | 2850 (inactive)
50 | Cc1cc(C)cc(OCc2nnc(SCC(=O)OC3CCCCC3)o2)c1 | 19000 (active)
51 | CCc1nc2c(OCCc3cccc(OC)c3)cccn2c1N(C)C(=O)c1ccc(C)cc1 | 3510 (inactive)
52 | CC(C)COP(=O)(c1ccc(N(C)C)cc1)C(Nc1ccccc1)c1cccnc1 (stereo unspecified) | 2300 (inactive)
53 | COC(=O)c1ccc(CNC(=O)c2ccc3oc(C(C)C)nc3c2)cc1 | 6320 (inactive)
54 | Nc1nnc(SCC(=O)Nc2ccc3nc(SCC(=O)Nc4ccccc4)sc3c2)s1 | 2450 (inactive)
55 | O=C(NC(c1ccccc1)c1ccccc1)N1CCN(CCO)CC1 | 20400 (active)
56 | COC(=O)c1ccc(CNC(=O)C2CCC(=O)N(Cc3ccccn3)C2)cc1 (stereo unspecified) | 4790 (inactive)
